INHIBITION data for 70 molecules are collected here from ChEMBL document CHEMBL4513216, “Probing the Open Global Health Chemical Diversity Library for Multistage-Active Starting Points for Next-Generation Antimalarials” (ACS Infect Dis, 2020).

Screen size: about 69,000 compounds; about 8,600 (12%) showed an effect of 50% or more. This is one part of a sample in which strong results are shown more often than they occur.

The test system of this assay is Plasmodium berghei. The experiment in a line: Screen against P. berghei liver stage (PbLuc), transformed with Luciferase, at 10uM. The class given is functional, HepG2. The note with it: tested at 10 uM.
As to `CN(C)c1ncnc2c1CCN(S(=O)(=O)c1cccc(Cl)c1Cl)C2`, the INHIBITION is on record as 42.7%. With `CC(Cn1cccn1)n1cnc2cccc(F)c2c1=O` (stereo not given) the figure was 30%.

As to `Cc1ccc(CN2CCC(F)(F)C3(CCN(c4cnccn4)C3)C2)o1` (stereo not given), the INHIBITION is 35.1%. For `Cc1cc(CN(C2CC2)C(C)C(C)C)on1` (stereo not given), the INHIBITION turned out to be -21.8%. As for `CCc1nnc2n1CCN(C(C(N)=O)c1ccc(F)cc1)C2` (stereo not given), the figure is 1.45%. For `CC(C)(C)c1ncc(C(=O)NCCNS(C)(=O)=O)s1`, the INHIBITION is -33.9%. Take `COCCN1CCCN(C(=O)NC(C)Cn2ccnc2)CC1` (stereo not given): the INHIBITION is 26.3%.

With `NC(=O)c1nc2c(s1)CCN(Cc1ccccc1)CC2`, the INHIBITION is listed as 12.1%.

For `Cn1cccc1C(=O)NCc1ccnc(C2CCCOC2)n1` (stereo not given), the INHIBITION is 39.8%. On to `O=C(NCc1csc(Br)c1)Nc1cn[nH]c1`, for which the INHIBITION was found to be 17.5%. As for `O=C(CN1CCOCC1)N1CCN(C2CCc3ccc(F)cc32)CC1` (stereo not given), the figure is 54.4%; as for `CCCc1ccc2oc(C(=O)N3CCC(O)CC3)c(C)c2c1`, 2.7%. `CN1CC[C@H]2CN(C(=O)c3csc(Cc4ccccc4)n3)C[C@H]21`: the INHIBITION is 22.9%.

In the case of `O=C(Cn1c(=O)[nH]c2cn(-c3ccccc3)c(=O)n21)NC1CCCCC1`, the INHIBITION came out at -6.61%. Take `O=C(NCCN1C(=O)c2ccccc2C1=O)c1scnc1Cl`: the INHIBITION was 19.4%.

`CCNC(=O)NCC1(CN2CCOCC2)CCCCC1`: the INHIBITION was determined as 11.9%. `O=C(Cn1nc(-c2ccc(F)cc2)oc1=O)NCc1ccccc1F`: the INHIBITION is -69.9%.

As to `CCCC1(CO)CCCN(c2ncccc2F)C1` (stereo not given), the INHIBITION was -29.9%. On to `CC(C)CN(CC(O)c1ccc(F)cc1)C(=O)c1cnsn1` (stereo not given), for which the INHIBITION was -24.9%. As for `COC(=O)c1sccc1S(=O)(=O)N1CCc2c(ncnc2N(C)C)C1`, the figure is 58.1%. As to `COCCc1noc(CN2CCC(c3ccccc3C(=O)O)C2)n1` (stereo not given), the INHIBITION was 35.7%. With `O=C(NCc1ccco1)N1CCC(n2cc(-c3ccccn3)nn2)CC1`, the INHIBITION was found to be 65.6%. With `Cc1ncccc1NC(=O)c1nc2c(n1C)CCN(C(=O)C1CC1)C2`, the INHIBITION was found to be 66.6%. As for `O=C1CC2(CCSC2)C(=O)N1Cc1coc(-c2ccc(F)cc2)n1` (stereo not given), the INHIBITION worked out at -19.7%. For the molecule `CCCn1cc(CNCC(c2ccc(C)s2)N2CCOCC2)cn1` (stereo not given), the INHIBITION came to 63.7%. With `CC(C)c1nc(CC(=O)Nc2cnccc2O)cs1` the figure was 29.4%; with `Cc1ccc(-c2cc(CN3CCOC(Cn4cncn4)C3)on2)cc1` (stereo not given), 24.6%. Turning to `CC(=O)N1CC[C@H]2OCC[C@@]2(C(=O)NCc2cnc(C)cn2)C1`, the INHIBITION worked out at 42.1%.

With `CCC(C)[C@H](NC(=O)c1ccc(F)cc1-n1cnnn1)C(=O)OC` (stereo not given in full), the INHIBITION was 51.3%. With `Cc1noc(C2CCN(C(=O)c3ccc(C(F)(F)F)nc3)CC2)n1`, the INHIBITION stood at -34.025%. With `Cc1cnn(C2CN(CCOc3ccc(C#N)cc3)C2)c1`, the INHIBITION came out at -26.1%.

Take `O=C(Nc1ccc(Cn2cccn2)cc1)N1CCC(CO)CC1`: the INHIBITION came to 57.8%. Regarding `CCn1c(C2CCCNC2)nn(CCn2cncn2)c1=O` (stereo not given), the INHIBITION came to -7.13%. With `CC[C@H](C)[C@@H](CO)NC(C)Cc1ccc(Cl)cc1` (stereo not given in full) the figure was 71.2%; with `Fc1cnc(N2CCC3(CC2)CN(Cc2ccccn2)CCO3)nc1`, -3.51%. Take `Cn1cc(CN2CCC(F)(F)C3(CCN(c4ncccn4)C3)C2)cn1` (stereo not given): the INHIBITION is reported as 9.51%.

Consider `CCOc1cccc2c1OCC(=O)N(c1ccc3c(c1)OCCO3)C2`, for which the INHIBITION was 56.5%.

As for `CCOc1cccc2c1OCC(=O)N(c1ccc3c(c1)OCO3)C2`, the INHIBITION is 14.9%. Regarding `CC(=O)NCC1CN(c2ccc3c(Cl)ccnc3c2F)CCO1` (stereo not given), the INHIBITION was 23.8%. Turning to `CNC(=O)c1nc2c(s1)CCN(C(=O)c1ccccc1)CC2`, the INHIBITION is 1.9%. Take `CN1CCc2c(C#N)c(NCc3ccncc3)n3cnnc3c2C1`: the INHIBITION amounted to 10.1%.

As for `CCN1CCN(C(=O)NCc2cc[nH]n2)CC1`, the INHIBITION worked out at -29.7%. On to `OCCN1CCC(c2cncc(-c3cccc(Cl)c3)n2)CC1`, for which the INHIBITION was 23.2%. `CN(C)c1ncnc2c1CCN(S(=O)(=O)c1cccc3nsnc13)C2`: the INHIBITION was 31.6%. Turning to `Cc1ccc(C(CNCc2ccncc2)N2CCOCC2)s1` (stereo not given), the INHIBITION is given as -33.2%. Turning to `CNC(=O)C1(N2CCC[C@H]2C(=O)NC2CCCCC2)CCOCC1`, the INHIBITION stood at -1.36%. On to `c1ccc(N2CCOC(Cc3cccnc3)C2)cc1` (stereo not given), for which the INHIBITION was determined as -33.4%. Take `COc1ccc(CN(Cc2nc(C)no2)C2CCCCC2)cc1OC`: the INHIBITION was 14.4%.

For `CS(=O)(=O)c1ncc(CN2CCCC(C(N)=O)C2)n1CC1CCCCC1` (stereo not given), the INHIBITION was 0.734%. On to `COc1cc(F)ccc1CC(=O)N1CC[C@H]2C(=O)NCCO[C@H]2C1`, for which the INHIBITION is recorded as 52.1%. With `Cc1ccc(OCc2nc(CNCCn3cccn3)cs2)cc1` the figure was -24.1%; with `CC(Cn1cccn1)NC(=O)Nc1nncs1` (stereo not given), -39.7%. With `Cn1ccc(C(=O)N2CCCC2c2cc[nH]n2)n1` (stereo not given) the figure was 21.925%; with `CC(C)N1CCC(c2cnc(-c3cn[nH]c3)cn2)CC1`, 20.5535%. Take `Cc1cc(C)n(CC(C)CNC(=O)[C@@H](C)NC(=O)OC(C)(C)C)n1` (stereo not given in full): the INHIBITION is -45.8%.

`CN(C)C(=O)N1C[C@@H]2CC[C@H]1CN(C1Cc3ccccc3C1)C2`: the INHIBITION is given as -57.9%. For the molecule `Cc1ccc(-n2nc(C)c3c2NC(=O)CC3c2cnc(N)s2)cc1` (stereo not given), the INHIBITION is listed as 62.6%.

Take `Nc1ncc(CN2CCC(O)(c3ccccc3F)CC2)cn1`: the INHIBITION is 31.5%. For `COc1ccc(C(=O)C2CCCN(Cc3ccccc3O)C2)c(OC)c1` (stereo not given), the INHIBITION is listed as -20.5%.

In the case of `CCOc1ccc2c(c1)C=C(C(=O)NC(C)Cn1cccn1)CO2` (stereo not given), the INHIBITION was 2.91%. Take `CC(C)n1ccc2c(C(=O)NC3CN4CCC3CC4)cccc21` (stereo not given): the INHIBITION is on record as 50.8%. In the case of `CNS(=O)(=O)CC(=O)N1CCCc2cc(C(C)C)ccc21`, the INHIBITION is 39.7%. For the molecule `Cc1noc(C2CCN(C(=O)c3ccc(N(C)C)nc3)CC2)n1`, the INHIBITION came out at 6.92%. With `CCn1cc(CNCC(c2ccc(C)s2)N2CCOCC2)cn1` (stereo not given), the INHIBITION is reported as 14.9%. As for `CNc1nc(C(=O)N2C[C@@H]3CCN(C)[C@@H]3C2)cs1`, the figure is 55%. As to `CCOCC1CN(S(=O)(=O)N(C)C)Cc2cnn(CC)c21` (stereo not given), the INHIBITION was 29%. As for `Cn1cc(N2CCN(c3ccc(C#N)c(Cl)c3)CC2=O)cn1`, the figure is -11.6%; as for `CN(Cc1ccc(Cl)s1)C(=O)Cn1nc(-c2ccc(F)cc2)oc1=O`, 66.1%; as for `c1ccc(CCc2noc(CN3CCC(N4CCSCC4)CC3)n2)cc1`, 7.97%.

As for `COC(=O)c1sccc1S(=O)(=O)N1CCC(Oc2cnccn2)CC1`, the INHIBITION was 53.7%.
